In PubChem BioAssay AID1817 (Sanford-Burnham Center for Chemical Genomics, 2009):
The whole screen tested about 290,000 compounds, of which about 50 (0.02%) were called active.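 Rule for the calls: active = displacement of at least 50% at 20 µM, with a fluorescence ratio check between 0.3 and a set limit; inactive = the rest.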 The full list was thinned out, with actives kept by preference. Entries with a potency or affinity are not part of this list.

Molecular target: E3 ubiquitin-protein ligase SIAH1 (Homo sapiens) (UniProt Q8IUQ4)
Sequence (Q8IUQ4 whole entry, looked up): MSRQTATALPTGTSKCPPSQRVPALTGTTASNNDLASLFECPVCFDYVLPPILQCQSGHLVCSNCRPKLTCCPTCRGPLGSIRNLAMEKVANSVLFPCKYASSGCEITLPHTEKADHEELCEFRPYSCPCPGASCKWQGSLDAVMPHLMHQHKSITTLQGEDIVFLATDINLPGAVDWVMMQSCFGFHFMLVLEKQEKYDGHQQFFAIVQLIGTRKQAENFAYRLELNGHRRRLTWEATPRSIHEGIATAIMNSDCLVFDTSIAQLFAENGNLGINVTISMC
Assay: blockers of Siah-1 interaction with plectin peptide – biochemical, fluorescence polarization, rhodamine-plectin, uHTS, primary screen (AID 1817);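 note: plate controls were Siah plus tracer with DMSO for no effect and tracer alone without Siah for full effect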
Details: Siah-1 / rhodamine-plectin peptide fluorescence polarization; at 20 µM; active compounds read high

displacement, inactive:
COc1ccc(-c2cc(C(=O)N3CCc4ccccc4C3)no2)cc1 0.3%, Nc1c(O)ccc2c1C(=O)c1ccccc1C2=O 14.9%, O=C(CN1C(=O)N/C(=C\c2ccccc2OCc2ccc(C(=O)O)cc2)C1=O)Nc1ccccc1F 10.4%, Cc1ccc(/C=c2\s/c(=C(/C#N)C(=O)N3CCCC3)n(Cc3ccco3)c2=O)s1 -3%, CC12CCC(C(=O)NCc3ccco3)(OC1=O)C2(C)C (stereo not given) 1.5%, O=C(O)Cn1c(=S)sc2ccccc21 -2.4%, CCO/C=C1\C(=O)N(c2ccccc2)C(=O)c2ccccc21 1.1%, COc1cc2ncnc(NCc3ccccc3C)c2cc1OC 4.9%, CC(=O)Nc1ccc(C(=S)NCCCO)cc1 -4.5%, O=C(NCc1ccc(F)cc1)c1cc(-c2cccs2)on1 3.6%, O=c1cc(-c2ccccc2)[nH]n1-c1ccc([N+](=O)[O-])cc1 -0.2%, O=c1cc2oc3cc(O)c(O)cc3c(-c3ccccc3[N+](=O)[O-])c-2cc1O 48.7%, C=CCc1cccc2cc(C(=O)Nc3ccc(NC(C)=O)cc3)c(=O)oc12 9.1%, CC1CCc2onc(C(=O)NCc3ccco3)c2C1 (stereo not given) 3.6%, COc1ccccc1C(=O)Nc1ccnn1C1CCN(Cc2ccc3nonc3c2)CC1 7.2%, CCOC(=O)c1cccc(NC(=O)CSc2nnc(C)n2Cc2ccccc2)c1 -0.6%, OCCNC(=S)Nc1ccc2nsnc2c1 -1.1%, O=C(Nc1ccc(Nc2ccncc2)cc1)c1ccc([N+](=O)[O-])cc1 2.7%, Cc1ccc(-n2ncc3c2CC(C)(C)CC3NC(=O)c2ccc[n+]([O-])c2)cc1 (stereo not given) 4.8%, Cn1c(Cl)c(/C=N/OC(=O)c2ccccc2Cl)c2ccccc21 -1.7%, COc1cc(/C=C(\C#N)c2nc(-c3cc4ccccc4oc3=O)cs2)ccc1O 2.9%, Cc1nn(C)c(Oc2cccc(C(F)(F)F)c2)c1C=O -3.5%, Cc1ccc(-c2nnc(SCC(=O)NC(=O)Nc3ccc(C)cc3C)n2N)cc1 5.1%, CCOC(=O)C1(S(=O)(=O)c2ccc(Cl)cc2)CCN(Cc2ccc(C)cc2)CC1 -0.2%

displacement, active:
CN(c1ccccc1)c1ccc(/C=c2\s/c(=C(/C#N)C(=O)C(C)(C)C)n(Cc3ccco3)c2=O)cc1 102%
